# Bioassay records deposited in PubChem BioAssay by National Center for Advancing Translational Sciences (NCATS).
# Pf growth 48h = P. falciparum growth inhibition at 48 hours (one generation). P. falciparum luciferase growth in erythrocytes, 48 h. Potency, µM (highest dose often 28.7 µM), for the others: at the top dose activity change, negative = inhibition, actives largely listed as inhibitors. 310,000 tested, 5.9% active. AID 504832; note: potency is the fitted concentration of half-maximal effect; % is set by controls: 0 for no effect and ±100 for the full control effect
#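 Read-out is firefly luciferase luminescence from an integrated reporter in P. falciparum, so falling signal marks reduced parasite growth. Infected erythrocytes were at 2% hematocrit and 0.1% parasitemia (final) in Albumax-supplemented RPMI 1640.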
# Pf growth 96h = P. falciparum growth inhibition at 96 hour, primary screen for plastid delayed-death inhibitors | P. falciparum luciferase reporter growth, 96 h | Potency, µM (top dose mostly 28.7 µM), without a hit: at the highest dose activity change, negative = inhibition, most hits filed as inhibitors | 320,000 tested, 6.9% active; note: potency is the fitted concentration of half-maximal effect; % is set by controls: 0 for no effect and ±100 for the full control effect
#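 P. falciparum expressing integrated firefly luciferase, in erythrocytes at 2% hematocrit, 0.05% parasitemia, incubated with compounds 96 h at 37 C, 5% CO2. Growth inhibition read as loss of luminescence; two-generation exposure targets delayed-death apicoplast inhibitors.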
# LmPK inhibitor = blocks Leishmania mexicana pyruvate kinase activity; AID 1721; 290,000 tested, 0.37% active; Q27686; Potency, µM (top dose mostly 57.5 µM), for the others: at the top dose activity change, negative = inhibition, most hits filed as inhibitors; purified LmPK, Kinase-Glo ATP luminescence, 1 h; note: potency is the fitted concentration of half-maximal effect; % is set by controls: 0 for no effect and ±100 for the full control effect
# Target sequence (Q27686 whole entry, looked up): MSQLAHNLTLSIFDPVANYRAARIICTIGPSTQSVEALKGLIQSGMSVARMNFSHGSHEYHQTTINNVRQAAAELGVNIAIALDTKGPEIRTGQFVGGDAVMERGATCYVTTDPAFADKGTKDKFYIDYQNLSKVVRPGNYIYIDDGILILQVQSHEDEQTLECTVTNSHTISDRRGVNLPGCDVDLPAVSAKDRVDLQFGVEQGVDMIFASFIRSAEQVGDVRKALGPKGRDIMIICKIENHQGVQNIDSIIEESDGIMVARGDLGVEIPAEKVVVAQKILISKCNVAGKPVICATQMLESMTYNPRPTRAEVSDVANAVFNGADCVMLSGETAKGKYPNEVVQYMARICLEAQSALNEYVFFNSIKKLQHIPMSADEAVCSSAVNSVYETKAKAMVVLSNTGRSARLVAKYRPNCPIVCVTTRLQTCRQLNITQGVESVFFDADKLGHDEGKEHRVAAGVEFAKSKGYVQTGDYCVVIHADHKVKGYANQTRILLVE
#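 Pyruvate kinase activity monitored as ATP production (luciferase luminescence). Conditions: 0.1 nM enzyme, 0.5 mM PEP, 0.1 mM ADP, 1 h, RT; normalized against uninhibited and no-enzyme wells.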
# CHX counter = counter-screen for Shiga toxin inhibitors: cycloheximide protein synthesis inhibition; cell reporter, cycloheximide protein synthesis inhibition counterscreen; max response, %; 300,000 tested, 12% active; in the data active = max response mostly above about 13%, no sharp cut-off; inactive = mostly below about 14%; note: read at 38.3 µM for the half of the compounds with a filed dose; 0% is about no effect
# Shiga inhibitor = inhibitors of Shiga toxin in Vero cells | Vero cells, Shiga toxin protein synthesis inhibition reporter | 290,000 tested, 9.2% active | inhibition, % at 38.7 µM; in the data active = inhibition mostly above about 28%, no sharp cut-off; inactive = mostly below about 43%; note: 0% is about no effect
# * marks the source's active call; other numbers are inactive results; ? = inconclusive; nt = no result shown; ! = not active in a repeat; [ ] = dose if it differs, or a comment. Shown are actives, neighbours in structure and some others; about 22% of the full set was active somewhere. Unless noted, calls come from the whole dose curve; as a rule, active = well fitted inhibition curve with a large enough effect; inconclusive = small, poorly fitted or top-dose-only effect, or another doubt; inactive = no such curve, though single readings can be large or run the other way.
SMILES,Pf growth 48h,Pf growth 96h,LmPK inhibitor,CHX counter,Shiga inhibitor
CC(=O)Nc1ccc(NC(=O)C(C)OC(=O)c2ccc3ccccc3n2)cc1 (centres undefined),-14%,0%,nt,nt,nt
Cc1cccc(CN2CCN(Cc3nc4c(s3)CCCC4)CC2CCO)n1 (centres undefined),-3%,21%,0%,2,8
COc1ccc(CN2C(=O)c3cccnc3C2=O)cc1S(=O)(=O)NC(C)C,14%,7%,0%,-2,-9
COc1ccc(CCNC(=O)CSc2ccccc2)cc1OC,-14%,-2%,-6%,-1,17
COc1ccc(N2CCN(C(=O)CSc3nnc4n3C(C)(C)Cc3ccccc3-4)CC2)cc1,12µM*,?,-3%,7,33
CC(=O)OCC(=O)[C@@]1(O)[C@H](C)C[C@@H]2[C@H]3CCC4=CC(=O)C=C[C@]4(C)[C@]3(F)[C@@H](O)C[C@@]21C,-3%[12.8 µM],-22%[12.8 µM],nt,nt,nt
O=C(C1=C[C@H](c2ccc(Br)cc2)C[C@H](OCCCCO)O1)N1CCN(Cc2ccc3c(c2)OCO3)CC1,1.5µM*,4.1µM*,10%,-1,-2
CC(C)CN(C(=O)COC(=O)CNC(=O)c1ccccc1)c1c(N)n(Cc2ccccc2)c(=O)[nH]c1=O,23%,2%,nt,nt,nt
O=C(Nc1cccc(S(=O)(=O)N2CCOCC2)c1)C1COc2ccccc2O1 (centres undefined),1%,42%,nt,nt,nt
O=C1CN(S(=O)(=O)c2c(F)cccc2F)CCN1S(=O)(=O)c1ccc2c(c1)OCCO2,nt,nt,nt,-2,-3
COc1ccc(NC(=O)C2C3C=CC(O3)C2C(=O)O)cc1 (centres undefined),14%,?,-2%,1,1
CN1CCN(c2ccc(NC(=O)c3ccc(-c4ccc(Br)cc4)o3)cc2)CC1,10µM*,8%,4%,9,50
CCOC(=O)CSc1nc2cc(C)ccc2cc1C#N,154%,?,3%,41*,100*
N#Cc1cnc(SCC(=O)c2ccccc2)nc1N,10µM*,nt,6%,11,18
COc1ccc(Cl)cc1N1C(=NC(=O)C2CCCCC2)SC2CS(=O)(=O)CC21 (centres undefined),23%,8%,2%,-2,-10
Cc1ccc(CNCC(O)(c2ccccc2)c2ccc(F)cc2)cc1 (centres undefined),?,0%,1%,4,-13
CCOC(=O)N1CCN(Cc2nc3cc(NC(=O)c4ccco4)ccc3n2CC)CC1,-2%,-19%,4%,23*,32
O=C(NN1C(=O)c2ccccc2C1=O)c1ccc2c(c1)C(=O)N(CC1CCCO1)C2=O (centres undefined),45%,62%,6%,19*,44*
COc1ccc(-c2c(-c3cc(OC)c(OC)c(OC)c3)noc2C)cn1,-1%,?,1%,6,19
CC1CCCCN1C(=O)c1cc2c(=O)n3ccccc3nc2s1 (centres undefined),112%,?,2%,10,52*
CCOc1cc(/C=C2/C(=N)N3C(=NC2=O)SN=C3S(C)(=O)=O)ccc1OS(=O)(=O)c1ccccc1,-7%,?,4%,-1,-2
Cc1cc(C)c2c(N)c(C(=O)c3ccccc3)sc2n1,-20%,0%,5%,1,-2
Cc1cc(C)c(NC(=O)CCN2C(=O)c3ccccc3S2(=O)=O)c(C)c1,13%,55%,nt,nt,nt
CC(=O)Nc1c(C(=O)O)[nH]c2ccccc12,6%,10µM*,0%,1,-1
COc1ccc(CCNC(=O)/C(C#N)=C2\N=C(NC(=O)c3ccco3)c3ccccc32)cc1,?,?,4%,0,-3
SMILES,Pf growth 48h,Pf growth 96h,LmPK inhibitor,CHX counter,Shiga inhibitor
CC(=O)c1ccc(N2CCN(C(=O)c3nn(Cc4ccccc4)c(=O)c4ccccc34)CC2)cc1,3.7µM*,-4%,1%,10,17
CCOc1cc(/C=N\Nc2nc(-c3ccc(C)cc3)c(NC(C)=O)s2)ccc1O,8.3µM*,?,14%,2,24
Cc1ccc(NC(=O)CSCC(=O)Nc2ccccc2N2CCCC2)cc1,29%,4%,nt,nt,nt
COc1ccc(/C=C2\Sc3ccc(C(=O)NCCN4CCCCCC4)cc3N(C)C2=O)cc1,3.3µM*,-4%,7%,1,-7
C/C(=N\NC(=O)c1cccc([N+](=O)[O-])c1)c1ccncc1,32%,17%,2%,10,27
CC(/C=N/NC(=O)C(O)c1ccccc1)=C\c1ccccc1 (centres undefined),64%,43%,-1%,14*,45*
Cc1ccccc1NC(=O)/C=C/c1ccc([N+](=O)[O-])s1,7.4µM*,12µM*,-4%,13,1
CC1(C)CCC[C@@](C)([C@H]2CC[C@]3(C)[C@@H]2[C@H](O)C[C@@H]2[C@@]4(C)CC[C@H](O)C(C)(C)[C@@H]4CC[C@]23C)O1,nt,nt,nt,-2,16
O=C(c1cc(S(=O)(=O)N2CCOCC2)c(Cl)cc1Cl)N1CCCC1,15%,?,nt,nt,nt
CC(=O)N1CCN(c2ccc(NC(=O)/C=C/c3ccccc3)cc2)CC1,?,-1%,-3%,-1,49
COc1ccc(CC(=O)NNC(=O)c2ccc(Br)o2)cc1,-5%,-8%,0%,2,-12
CC(C)Oc1ccc(C(CC(=O)O)NC(=O)c2cccs2)cc1 (centres undefined),-6%,nt,-9%,-2,-19
Cc1cc(C)cc(NC(=O)/C=C/c2ccc([N+](=O)[O-])s2)c1,?,?,4%,-7,-10
Cc1cc(=O)oc2cc3oc(=O)cc(C)c3cc12,3%,4.7µM*,4%,1,nt
CCc1cccc(C)c1NC(=O)COC(=O)c1c2c(nc3ccccc13)/C(=C\c1cccs1)CCC2,13µM*,10µM*,3%,-3,-6
O=C(NCc1cccnc1)Nc1ccc2c(c1)OCO2,62%,?,-6%,27*,128*
O=C(Nc1ccc(F)cc1)OCCN1CCN(Cc2ccccc2)CCC1=O,-3%,-4%,-5%,11*!,22
O=C(CSc1nc2ccsc2c(=O)n1CC1CCC(C(=O)O)CC1)NCCc1ccc(Cl)cc1 (centres undefined),?,7.4µM*,-3%,-1,-9
COc1ccccc1C(=O)NNC(=S)NC(=O)c1cc(OC)c(OC)c(OC)c1,-12%,13µM*,3%,-2,-11
O=[N+]([O-])c1cc([N+](=O)[O-])c(Oc2ccc(Cl)c3cccnc23)cc1NN1CCCCC1,?,1.5µM*,-3%,-2,1
COc1ccc(CCNC(=O)/C(C#N)=C/c2cccc(OCc3ccccc3)c2)cc1OC,?,12µM*,0%,11,34
C#CCOc1ccc(/C=N/NC(=O)c2cccnc2)cc1OCC,12%,44%,13%,4,-12
O=S(=O)(c1cccc(F)c1)N1CCCN(c2ccc(C(F)(F)F)cn2)CC1,?,?,0%,3,4
CCC(C(=O)OC(C)C)c1ccc2ccccc2c1 (centres undefined),3%,42%,nt,nt,nt
CCOCc1cn(CC(=O)c2ccc([N+](=O)[O-])cc2)c(C)nc1=N,1µM*,nt,-2%,-3,-18
